The results in this text go back to PubChem BioAssay (NCI).

Structures are written as SMILES. About 83,000 compounds went through this panel and 20% of them were active in at least one assay; those are over-represented in the sample as a whole.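 Plates (96-well) were seeded with cells, treated with compound at one concentration, and incubated for 48 hours before percent growth was determined.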 A number with no mark means an inactive call. Calls of active or inactive are those of the source. How the source made its calls: active means growth percent below 10; inactive means the rest.

Some test systems named below: NCI-H23 lung; NCI-H226 lung; NCI-H322M lung; HOP-62 NSCLC; NCI-H460 lung; HOP-92 NSCLC; NCI-H522 lung; A549/ATCC NSCLC; 786-0 renal; COLO 205 colon; DU-145 prostate; K-562 leukemia; MALME-3M melanoma; MDA-MB-231 breast; RXF 393 renal; SF-268 CNS; SF-295 CNS; SF-539 CNS; UACC-257 melanoma; M14 melanoma.
Holding throughout (assay): NCI-60 one-dose screen, 48 h (100 = growth as untreated, 0 = no growth, -100 = all killed)
What all share (settings): 10 µM unless noted

Consider `O=C1COc2ccccc2C(=O)N1CCCCN1CCCCC1`, for which the growth is 94% in the assay on NCI-H23 lung; 93% in the assay on NCI-H226 lung; 104% in the assay on NCI-H322M lung; 78.2% with HOP-62 NSCLC; 104% in the assay with NCI-H460 lung; 61.5% with HOP-92 NSCLC. Further, the growth in the assay with NCI-H522 lung is 71.5%; with A549/ATCC NSCLC, 96.4%; with 786-0 renal, 82.4%; in the assay on COLO 205 colon it was 87.6%; with DU-145 prostate, 93.7%; in the assay with K-562 leukemia, 50%. In addition, the growth with MALME-3M melanoma was 93.8%; in the assay with MDA-MB-231 breast, 109%; with RXF 393 renal, 118%; in the assay with SF-268 CNS it was 100%; with SF-295 CNS, 93.9%; in the assay on SF-539 CNS, 102%. Besides, the growth with UACC-257 melanoma was 102%; with M14 melanoma it was 91.9%.

`COc1ccc(C[C@H](N)C(=O)N[C@@H]2[C@@H](CO)OC(n3cnc4c(N(C)C)ncnc43)[C@@H]2O)cc1` (stereo not given in full): the growth was -39.4% (active) with NCI-H23 lung; -65.2% (active) with NCI-H226 lung; -65.2% (active) in the assay with NCI-H322M lung; -57.8% (active) with HOP-62 NSCLC; -67% (active) in the assay with NCI-H460 lung; -67.1% (active) in the assay with HOP-92 NSCLC. Moreover, the growth with NCI-H522 lung is -68.7% (active); in the assay with A549/ATCC NSCLC it was -57.9% (active); in the assay with 786-0 renal, -87.6% (active); in the assay with COLO 205 colon it was -63.2% (active); in the assay with DU-145 prostate it was -7.63% (active); with K-562 leukemia, -11.4% (active). The growth in the assay with MALME-3M melanoma is -78.1% (active); in the assay with MDA-MB-231 breast it was -10.1% (active); in the assay on RXF 393 renal it was -86.6% (active); in the assay on SF-268 CNS, -42.5% (active); with SF-295 CNS it was -43% (active); in the assay on SF-539 CNS it was -42.9% (active). Also, the values for the growth in the assay on UACC-257 melanoma and in the assay on M14 melanoma were -64.7% (active) and -85.5% (active), respectively.

For `C#C[C@@]1(O)[C@@H](CO)O[C@@H](n2cc(C(F)(F)F)c3c(N)ncnc32)[C@@H]1O`, the growth with NCI-H23 lung was 2.72% (active); in the assay with NCI-H226 lung, -12.1% (active); with NCI-H322M lung, 16%; with HOP-62 NSCLC, 7.02% (active); in the assay with NCI-H460 lung, 2.05% (active); in the assay with HOP-92 NSCLC, -13.7% (active). In addition, the growth with NCI-H522 lung was -52.5% (active); in the assay with A549/ATCC NSCLC, -4.98% (active); in the assay with 786-0 renal, 4.52% (active); with COLO 205 colon it was -77.1% (active); in the assay with DU-145 prostate, 10.2%; with K-562 leukemia, 5.44% (active). The growth is -22% (active) in the assay with MALME-3M melanoma; 14% in the assay with MDA-MB-231 breast; -30.3% (active) in the assay on RXF 393 renal; 11.9% in the assay on SF-268 CNS; 7.42% (active) in the assay with SF-295 CNS; -25.3% (active) in the assay on SF-539 CNS. Further, the growth in the assay with UACC-257 melanoma was 21%; in the assay with M14 melanoma, 9.25% (active).

With `Cc1nc(N)nc(SCc2ccccc2)c1Br`, the growth in the assay on NCI-H23 lung is 93.7%; with NCI-H226 lung, 83.7%; in the assay on NCI-H322M lung it was 70.3%; in the assay on HOP-62 NSCLC, 83.1%; in the assay on NCI-H460 lung, 104%; in the assay on HOP-92 NSCLC, 79.4%. In addition, the growth was 66.7% in the assay on NCI-H522 lung; 73.4% with A549/ATCC NSCLC; 88.9% with 786-0 renal; 105% in the assay on COLO 205 colon; 104% with DU-145 prostate; 88.4% in the assay on K-562 leukemia. Further, the growth was 92.6% in the assay on MALME-3M melanoma; 91.1% in the assay on MDA-MB-231 breast; 89.6% in the assay on RXF 393 renal; 96.1% with SF-268 CNS; 99.1% with SF-295 CNS; 96.4% in the assay with SF-539 CNS. For the same compound, the results for the growth with UACC-257 melanoma and in the assay on M14 melanoma were 74.1% and 104%, respectively.

Turning to `Cc1cccc(NCS(=O)(=O)O)c1`, the growth in the assay with NCI-H23 lung was 99.5%; in the assay on NCI-H226 lung it was 97.1%; in the assay with NCI-H322M lung it was 106%; with HOP-62 NSCLC it was 92.4%; in the assay on NCI-H460 lung, 105%; with HOP-92 NSCLC, 99.4%. The growth in the assay on NCI-H522 lung was 90.9%; in the assay on A549/ATCC NSCLC, 75%; in the assay on 786-0 renal it was 103%; with COLO 205 colon, 103%; in the assay on DU-145 prostate, 112%; with K-562 leukemia, 107%. Further, the growth in the assay on MALME-3M melanoma is 102%; with MDA-MB-231 breast, 111%; with RXF 393 renal, 109%; in the assay on SF-268 CNS, 109%; with SF-295 CNS, 106%; in the assay on SF-539 CNS, 95.7%. The growth with UACC-257 melanoma was 83.2%; in the assay with M14 melanoma, 106%.

With `O=C(N/N=C/c1ccccc1O)c1ccccc1O`, the growth in the assay on NCI-H23 lung was 37.5%; in the assay on NCI-H226 lung, 67%; with NCI-H322M lung, 32.6%; in the assay on HOP-62 NSCLC, 42.1%; in the assay on NCI-H460 lung it was 13.2%; in the assay with HOP-92 NSCLC, 56.5%. In addition, the growth in the assay with NCI-H522 lung was 6.88% (active); in the assay on A549/ATCC NSCLC, 45.4%; in the assay with 786-0 renal, 25.8%; with COLO 205 colon it was 55.5%; in the assay on DU-145 prostate, 38.7%; with K-562 leukemia, 37.8%. Moreover, the growth with MALME-3M melanoma is 47.9%; in the assay with MDA-MB-231 breast it was 56.7%; in the assay with RXF 393 renal, 54%; in the assay with SF-268 CNS, 36.6%; with SF-295 CNS, 42.1%; in the assay on SF-539 CNS, 34.5%. The growth was 5.06% (active) in the assay with UACC-257 melanoma and 36.5% in the assay on M14 melanoma.
